# Test results taken from PubChem BioAssay AID651671 (Sanford-Burnham Center for Chemical Genomics, 2012).
# The list shows a part of the results. Values without a mark were called inactive.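 The calls were made as follows: active = activation of at least 7% in one or more replicates; inactive = the rest.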
# Assay: alpha-DG glycosylation enhancers, retest, confirmation, single concentration, Pro5-aDG cells (AID 651671);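 also: cells exposed to compound for two days before detection; 0% = DMSO-treated Pro5 cells and 100% = DMSO-treated B10-LARGE cells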
# Conditions: IIH6 AlphaLISA, stronger effect = higher value, screened at 10 µM (by protocol), scaled to LARGE-overexpressing B10 cells as 100%
compound,measurement,value
CNCC(O)c1cc(F)c(OCc2ccccc2)c(OCc2ccccc2)c1F (stereo unspecified),activation,4%
